Measured values reported in PubChem BioAssay (NCATS).
Records with an inconclusive call do not appear. The source made the active and inactive calls. Unless noted, the call rests on the fitted dose curve; in most records, active means well fitted curve in the direction sought with a large enough effect; inconclusive means small, poorly fitted or top-dose-only effect, or another doubt; inactive means no such curve, though single readings can be large; an effect the other way counts as inactive or inconclusive.

Columns and labels:
[1] = Cell Viability - BJ (AID 421; calls by dose curve;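 further: potency means the concentration at half of the fitted maximal effect; cells exposed to compound for 40 hours at 37 °C before readout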); settings: BJ fibroblast viability, qHTS
Outline: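 Luminescent ATP signal (CellTiter-Glo, 20 min at room temperature) served as the read-out of viable BJ cells after 40 hours of compound treatment. Responses were scaled between DMSO and 100 uM tamoxifen, and AC50 values were obtained by Hill modeling.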

[2] = Cell Viability - Jurkat (AID 426;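 active means dose-dependent loss of cell ATP signal giving a full or clear fitted curve, ranked by lower potency value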;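 further: potency means the concentration at half of the fitted maximal effect; cells exposed to compound for 40 hours at 37 °C before ATP read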); settings: qHTS
Outline: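 Luminescent ATP read-out (CellTiter-Glo, 20 min at room temperature) after 40 hr compound exposure at 37 °C of Jurkat E6-1 cells, 5000/well. Decreased ATP taken as cytotoxicity; AC50 from standard Hill equation.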

[3] = Cell Viability - Hek293 (AID 427;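 active means compounds whose dose-response curve shows a full or clear partial loss of cell viability, called from curve shape rather than a numeric limit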;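 further: potency means the concentration at half of the fitted maximal effect; cells exposed to compound for 40 hours at 37 °C before reading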); settings: qHTS
Outline: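 Luminescent ATP read-out (CellTiter-Glo, 20 min RT) after 40 hr compound exposure at 37 °C in complete medium. Signal normalized to DMSO (basal) and 100 uM tamoxifen (100% inhibition); concentration-response fitted with the standard Hill equation to give AC50.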

[4] = Cell Viability - MRC5 (AID 434; calls by dose curve;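 further: potency means the concentration at half of the fitted maximal effect; cells exposed to compound for 40 hours at 37 °C; potency reflects cytotoxicity seen as loss of intracellular ATP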); settings: MRC5 lung fibroblast viability, qHTS
Outline: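 AC50 values come from Hill-equation fits of intracellular ATP loss, measured by CellTiter-Glo luminescence. Normal lung fibroblasts (MRC5) had 40 hr compound treatment at 37 C, normalized between DMSO and 100 uM tamoxifen.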

[5] = Cell Viability - SK-N-SH (AID 435; calls by dose curve; further: potency means the concentration at half of the fitted maximal effect); settings: SK-N-SH neuroblastoma cell viability qHTS
Outline: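 Human neuroblastoma line, 40 h exposure at 37 °C, ATP quantified via luciferase luminescence; DMSO and 100 uM tamoxifen define 0 and 100% inhibition for AC50 fitting.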

[6] = Cell Viability - N2a (AID 540); settings: N2a mouse neuroblastoma cell viability; activity change, negative = cytotoxicity: at 92.2 µM (top of the series);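 further: plate controls were DMSO alone for no effect and tamoxifen control for full effect; nearly all actives have a fitted effect of over 45% in size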
Outline: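 N2a mouse neuroblastoma, 1500 cells/well, 5 hr settle; compound 40 hr, 37 °C; CellTiter-Glo 20 min RT; luminescence; Hill-fit AC50.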

[7] = Cell Viability - HUV-EC-C (AID 542); further: on the % scale 0 is the no-effect control and ±100 the full control effect; nearly all actives have a fitted effect of over 35% in size
Outline: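 Luminescent ATP read-out (CellTiter-Glo, 20 min room temperature) after 40 hr compound treatment of HUV-EC-C cells at 37 °C. Concentration-response data fitted with the standard Hill equation to give AC50; tamoxifen and doxorubicin served as positive controls.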

[8] = Cell Viability - H-4-II-E (AID 543); further: on the % scale 0 is the no-effect control and ±100 the full control effect; nearly all actives have a fitted effect of over 35% in size
Outline: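 qHTS, rat hepatoma H-4-II-E, 1500 cells/well; 40 hr compound exposure, 37 °C; CellTiter-Glo ATP luminescence after 20 min RT; AC50 by standard Hill fit.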

[9] = Cell Viability - SH-SY5Y (AID 544); further: nearly all actives have a fitted effect of over 55% in size
Outline: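 SH-SY5Y, 1500 cells/well, 5 hr pre-incubation 37 °C; cpd 40 hr 37 °C; CellTiter-Glo 20 min RT; luminescence (ATP) read. qHTS concentration-response, Hill fit → AC50. Tamoxifen, doxorubicin as positive controls.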

[10] = Cell Viability - Mesenchymal (AID 546); settings: mesenchymal cells viability, qHTS; activity change, negative = cytotoxicity: at 91.7 µM (top of the series);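 further: cells exposed to compound for 40 hours before reading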
Outline: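 CellTiter-Glo luminescence (intracellular ATP, 20 min room temperature) after 40 hr compound exposure at 37 °C of 1000 glomerulus-derived human kidney mesenchymal cells/well; AC50 values obtained by fitting qHTS concentration-response data to the Hill equation.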

[11] = Cellular Toxicity (caspase-3) Jurkat (AID 655); settings: Jurkat caspase-3 activation, luminescence, DMSO = 0%, tamoxifen = 100%; at 92.2 µM (top of the series);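 further: cells exposed to compound for 16 h at 37 °C before reading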
Outline: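 qHTS in human Jurkat T-cell leukemia line: 16 hr compound treatment at 37 °C, caspase-3/7 activity measured by Caspase-Glo luminescence. AC50 derived from Hill equation.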

[12] = Cellular Toxicity (caspase-3) HUV-EC-C (AID 656)
Outline: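 Concentration-dependent caspase 3/7 induction was assessed in HUV-EC-C cells exposed for 16 hours. Data scaled between DMSO and tamoxifen (100 uM) controls.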

[13] = Cellular Toxicity (caspase-3) SHSY5Y (AID 657);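 further: cells exposed to compound for 16 hours at 37 °C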
Outline: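 Readout: caspase-cleaved peptide-aminoluciferin substrate driving luciferase light in SH-SY5Y neuroblastoma cells after 16 h treatment. Response normalized to DMSO and 10 uM staurosporine controls.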

[14] = Cellular Toxicity (caspase-3) MRC-5 (AID 659);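 further: 0% = DMSO basal and 100% = 10 µM staurosporine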
Outline: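 Luminescent Caspase-Glo 3/7 read-out (1 h, room temperature) after a 16 h, 37 °C compound exposure of MRC-5 lung fibroblasts at 1500 cells/well. Concentration-response AC50 from Hill equation; 0% DMSO, 100% 10 uM staurosporine.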

[15] = Cellular Toxicity (caspase-3) Mesangial (AID 660);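 further: combined caspase 3 and 7 activity read by Caspase-Glo luminescence; cells exposed to compound for 16 h before the caspase read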
Outline: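 Luminescent Caspase-Glo 3/7 readout (aminoluciferin substrate cleavage, 20 min RT) after 16 h compound exposure at 37 °C of normal human mesangial cells. Signal increase normalized between DMSO basal and 100 uM tamoxifen; Hill-equation AC50.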

[16] = Cellular Toxicity (caspase-3) H-4-II-E (AID 663); settings: Potency: caspase-3 activation;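 further: cells exposed to compound for 16 hr before readout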
Outline: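 Caspase 3/7 activation measured by luminescent aminoluciferin substrate cleavage after 16 hr compound treatment of H-4-II-E cells in complete medium. Increase normalized between DMSO (basal) and 100 uM tamoxifen (100%); Hill-equation AC50 from concentration-response.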

[17] = Cellular Toxicity (caspase-3) Hek293 (AID 664);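 further: cells exposed to compound for 16 h at 37 °C before readout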
Outline: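 Luminescent Caspase-Glo 3/7 readout (aminoluciferin release) in HEK293 cells after 16 h compound treatment, 37 °C. Normalization: DMSO = basal, 100 uM tamoxifen = 100% stimulation. Concentration-response fitted with standard Hill equation for AC50.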

[18] = Cellular Toxicity (caspase-3) N2a (AID 665);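 further: compound exposure lasted 16 h at 37 °C before readout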
Outline: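 Luminescent Caspase-Glo 3/7 readout in N2a mouse neuroblastoma cells after 16 h compound exposure at 37 °C. Signal scaled to DMSO (basal) and 10 uM staurosporine (100%). Concentration-response fitted with Hill equation for AC50.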

[19] = Cellular Toxicity (caspase-3) NIH 3T3 (AID 666);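 further: 0% = DMSO basal and 100% = 100 µM tamoxifen stimulation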
Outline: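 NIH 3T3, 1000 cells/well, 5 hr settle then 16 hr compound at 37°C; Caspase-Glo 3/7, 20 min RT, luminescence. DMSO = basal, 100 uM tamoxifen = 100%. Hill-equation AC50, qHTS.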

[20] = Cellular Toxicity (caspase-3) Renal Proximal Tubule (AID 667);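 further: cells exposed to compound for 16 hours at 37 °C before detection; 0% = DMSO basal and 100% = 10 µM staurosporine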
Outline: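 Caspase-Glo 3/7 read-out, rat primary kidney proximal tubule cells. Compound exposure 16 h, 37 °C; detection after 1 h at RT. Activity scaled to DMSO and 10 uM staurosporine.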

[21] = Cell Viability - LYMP2-001 (AID 921);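 further: cells exposed to compound for 24 h at 37 °C; 0% = DMSO only and full inhibition = tetraoctylammonium bromide control wells; nearly all actives have a fitted effect of over 70% in size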
Outline: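 A lymphoblastoid cell line of human origin was treated with library compounds across a concentration series for 24 hours, and viable cell number was estimated from ATP-driven luciferase light output. Hill modeling gave AC50.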

[22] = MultiTox-Fluor Cytotoxicity Assay - LYMP1-001 - Dead Cells (AID 946);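 further: 0% = DMSO and 100% = tetraoctylammonium bromide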
Outline: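 AC50 from Hill fit of concentration-response; data normalized to DMSO (basal) and 15 uM tetraoctylammonium bromide (100%). LYMP1-001 lymphoblastoid cells, 2500/well, 16 hr compound at 37 C; dead-cell protease fluorescence, Ex/Em 485/520.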

[23] = MultiTox-Fluor Cytotoxicity Assay - LYMP1-001 - Live Cells (AID 947);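 further: 0% = DMSO only and full inhibition = tetraoctylammonium bromide control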
[24] = Cell Viability - LYMP1-002 - Assay at 16 hr (AID 948);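 further: 0% = DMSO alone and full effect = 92 µM tetraoctylammonium bromide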
Outline: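 In this qHTS, lymphoblastoid LYMP1-002 cells (human) receive compounds for 16 hr at 37 C. Viability is taken from CellTiter-Glo ATP luminescence, and AC50 derives from standard Hill fits.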

[25] = MultiTox-Fluor Cytotoxicity Assay - LYMP1-002 - Live Cells (AID 955); further: on the % scale 0 is the no-effect control and ±100 the full control effect
Outline: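 LYMP1-002 lymphoblastoid cells; 2500 cells/well; 16 hr compound exposure, 37 C; MultiTox-Fluor reagent 60 min RT; live-cell fluorescence Ex/Em=405/510; qHTS concentration-response, Hill-equation AC50; tetraoctylammonium bromide positive control.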

[26] = MultiTox-Fluor Cytotoxicity Assay - LYMP1-002 - Dead Cells (AID 960);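 further: 0% = DMSO and 100% = tetraoctylammonium bromide; nearly all actives have a fitted effect of over 60% in size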
Outline: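 Readout: fluorescence at 485/520 from cell-impermeant bis-AAF-R110 cleaved by proteases leaking from damaged cells. LYMP1-002 lymphoblastoid line, 16 hr compound treatment at 37 C, concentration-response in qHTS format; Hill-equation AC50 values.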

[27] = MultiTox-Fluor Cytotoxicity Assay - LYMP1-003 - Dead Cells (AID 961);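 further: 0% = DMSO and 100% = tetraoctylammonium bromide; nearly all actives have a fitted effect of over 70% in size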
Outline: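 Human lymphoblastoid LYMP1-003 cells (2500/well) were treated with compounds for 16 hr at 37 C in complete medium. Dead-cell protease release was read by bis-AAF-R110 fluorescence (Ex/Em 485/520). AC50 came from Hill fits, normalized to DMSO and 15 uM tetraoctylammonium bromide.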

[28] = MultiTox-Fluor Cytotoxicity Assay - LYMP1-003 - Live Cells (AID 962);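 further: cells exposed to compound for 16 hours at 37 °C; 0% = DMSO only and full loss = 92 µM tetraoctylammonium bromide; cytotoxic hits lower the live-cell protease signal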
Outline: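 Readout: live-cell fluorescence (Ex/Em=405/510) from GF-AFC cleavage after 60 min MultiTox-Fluor reagent at room temperature. Lymphoblastoid LYMP1-003 cells, 16 hr compound treatment, 37 C. Concentration-response fitted to standard Hill equation for AC50.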

[29] = Cell Viability - LYMP1-003 - Assay at 24 hr (AID 963);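 further: plate controls were DMSO only for no effect and tetraoctylammonium bromide positive control for full effect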
Outline: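 CellTiter-Glo luminescence (intracellular ATP) read after 24 hr, 37 C compound exposure of 2500 LYMP1-003 human lymphoblastoid cells/well in complete medium; qHTS concentration series; AC50 via standard Hill equation.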

[30] = Cell Viability - LYMP1-003 - Assay at 40 hr (AID 964); further: on the % scale 0 is the no-effect control and ±100 the full control effect; nearly all actives have a fitted effect of over 60% in size
Outline: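 LYMP1-003 lymphoblastoid cells, 2500/well; 5 hr preincubation, 40 hr compound exposure, 37 C; CellTiter-Glo 30 min RT; luminescence; Hill-fit AC50. Positive control tetraoctylammonium bromide.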

[31] = Cell Viability - LYMP2-003 (AID 965);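 further: cells exposed to compounds for 24 h before reading; 0% = DMSO only and full effect = 92 µM tetraoctylammonium bromide; nearly all actives have a fitted effect of over 50% in size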
Outline: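 qHTS, human lymphoblastoid line, 2500 cells/well, complete medium. 24 h drug, 37 C. ATP-based luminescent readout; Hill-fit AC50.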

O=C(/C=C/c1ccc(O)c(O)c1)O[C@@H](C(=O)O)[C@@H](OC(=O)/C=C/c1ccc(O)c(O)c1)C(=O)O
inactive: Potency [1] > 92 µM | Potency [2] > 92 µM | Potency [3] > 92 µM | Potency [4] > 92 µM | Potency [5] > 92 µM | activity change, negative = cytotoxicity [6] -0.47% | outcome [7] | Potency [8] | Potency [9] | activity change, negative = cytotoxicity [10] 11% | caspase-3 activation [11] 1.83% | outcome [12] | outcome [13] | outcome [14] | outcome [15] | Potency [16] | outcome [17] | outcome [18] | outcome [19] | outcome [20] | Potency [21] | Potency [22] | Potency [23] | Potency [24] | Potency [25] | Potency [26] | Potency [27] | Potency [28] | Potency [29] | Potency [30] | Potency [31]
